Experimental data as given in paper PMC7862700, “An all-to-all approach to the identification of sequence-specific readers for epigenetic DNA modifications on cytosine”.

Tests used:
Assay in all cases: DAPPL (digital affinity profiling via proximity ligation, sequencing); 10 mM Tris-HCl pH 7.5, 50 mM NaCl, 1 mM DTT, 4% glycerol, room temperature, 30 min; GST-TFs on glutathione beads, 16-mer random dsDNA library, 0.1% formaldehyde crosslink after washing; high values mean tight binding
Settings in all cases: protein: recombinant; tags: N-terminal GST; dsDNA, one strand shown
FLI1 = target: T1, FLI1 (Homo sapiens, UniProt Q01543 1-452)
T1 sequence: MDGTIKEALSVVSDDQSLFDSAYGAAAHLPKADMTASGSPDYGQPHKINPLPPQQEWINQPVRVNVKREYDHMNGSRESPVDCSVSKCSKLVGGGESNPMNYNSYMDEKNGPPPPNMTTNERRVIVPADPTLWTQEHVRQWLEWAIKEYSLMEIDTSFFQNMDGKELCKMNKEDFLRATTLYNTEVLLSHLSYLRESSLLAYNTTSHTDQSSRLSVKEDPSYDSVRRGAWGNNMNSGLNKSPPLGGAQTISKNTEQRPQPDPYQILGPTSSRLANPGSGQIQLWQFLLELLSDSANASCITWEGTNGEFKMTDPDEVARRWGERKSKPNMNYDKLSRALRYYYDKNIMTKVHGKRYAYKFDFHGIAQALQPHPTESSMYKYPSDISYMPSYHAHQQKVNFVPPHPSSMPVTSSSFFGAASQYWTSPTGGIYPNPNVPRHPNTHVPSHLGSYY
How it was run: (§1)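 GST fusions of human transcription factors were expressed in yeast and captured with glutathione beads. Once given DNA barcodes and pooled alongside a tag-only sample, they were incubated for 30 min at room temperature with 200 nmole of a random double-stranded 16-mer DNA library in Tris/NaCl/DTT/glycerol buffer, then washed, crosslinked (0.1% formaldehyde), proximity-ligated, PCR-amplified and sequenced on an Illumina NextSeq500. The binding signal of each hexamer is its read frequency for a factor divided by its frequency for the tag-only sample.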

ELK1 = target: T2, ELK1 (Homo sapiens, UniProt P19419 1-428)
T2 sequence: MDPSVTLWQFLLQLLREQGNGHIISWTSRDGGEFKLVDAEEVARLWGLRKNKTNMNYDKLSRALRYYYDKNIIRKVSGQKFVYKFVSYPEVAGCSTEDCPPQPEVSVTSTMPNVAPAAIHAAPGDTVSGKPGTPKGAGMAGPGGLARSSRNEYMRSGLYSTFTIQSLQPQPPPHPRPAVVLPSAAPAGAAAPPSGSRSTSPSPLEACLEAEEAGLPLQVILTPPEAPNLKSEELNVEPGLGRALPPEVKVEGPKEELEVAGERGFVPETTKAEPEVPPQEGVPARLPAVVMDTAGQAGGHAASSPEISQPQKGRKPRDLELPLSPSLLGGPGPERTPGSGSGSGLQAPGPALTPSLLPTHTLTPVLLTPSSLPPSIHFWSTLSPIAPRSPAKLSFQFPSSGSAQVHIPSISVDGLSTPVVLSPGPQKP
How it was run: as §1

GABPA = target: T3, GABPA (Homo sapiens, UniProt Q06546 1-454)
T3 sequence: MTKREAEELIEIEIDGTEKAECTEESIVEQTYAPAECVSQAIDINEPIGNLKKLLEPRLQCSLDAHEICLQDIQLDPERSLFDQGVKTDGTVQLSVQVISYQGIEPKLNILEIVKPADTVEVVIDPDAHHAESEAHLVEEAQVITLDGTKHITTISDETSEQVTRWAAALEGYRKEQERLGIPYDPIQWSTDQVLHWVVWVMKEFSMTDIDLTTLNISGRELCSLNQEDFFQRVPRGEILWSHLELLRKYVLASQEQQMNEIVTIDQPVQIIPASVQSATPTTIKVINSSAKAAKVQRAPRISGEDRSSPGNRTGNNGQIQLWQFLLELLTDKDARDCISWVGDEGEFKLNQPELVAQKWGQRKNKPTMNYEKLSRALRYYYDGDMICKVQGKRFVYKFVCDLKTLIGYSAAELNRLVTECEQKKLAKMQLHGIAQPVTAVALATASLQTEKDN
How it was run: as §1

ERG = target: T4, ERG (Homo sapiens, UniProt P11308 1-479)
T4 sequence: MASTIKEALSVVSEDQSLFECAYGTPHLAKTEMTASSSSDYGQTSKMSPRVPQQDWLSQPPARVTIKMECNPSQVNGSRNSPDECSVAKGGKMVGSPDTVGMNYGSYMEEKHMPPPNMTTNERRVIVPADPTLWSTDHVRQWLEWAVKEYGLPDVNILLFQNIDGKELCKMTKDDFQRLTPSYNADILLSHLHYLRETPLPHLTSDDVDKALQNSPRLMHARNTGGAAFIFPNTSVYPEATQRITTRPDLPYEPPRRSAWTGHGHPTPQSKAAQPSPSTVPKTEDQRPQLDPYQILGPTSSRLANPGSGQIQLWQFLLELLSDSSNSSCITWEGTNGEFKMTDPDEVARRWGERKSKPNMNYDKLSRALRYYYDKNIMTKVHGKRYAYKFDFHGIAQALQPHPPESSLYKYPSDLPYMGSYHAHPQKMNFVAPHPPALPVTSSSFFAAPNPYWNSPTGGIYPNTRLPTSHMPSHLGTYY
How it was run: as §1

ELF1 = ELF1 (Homo sapiens, UniProt P32519 1-619)
Chain of ELF1 (P32519 whole entry): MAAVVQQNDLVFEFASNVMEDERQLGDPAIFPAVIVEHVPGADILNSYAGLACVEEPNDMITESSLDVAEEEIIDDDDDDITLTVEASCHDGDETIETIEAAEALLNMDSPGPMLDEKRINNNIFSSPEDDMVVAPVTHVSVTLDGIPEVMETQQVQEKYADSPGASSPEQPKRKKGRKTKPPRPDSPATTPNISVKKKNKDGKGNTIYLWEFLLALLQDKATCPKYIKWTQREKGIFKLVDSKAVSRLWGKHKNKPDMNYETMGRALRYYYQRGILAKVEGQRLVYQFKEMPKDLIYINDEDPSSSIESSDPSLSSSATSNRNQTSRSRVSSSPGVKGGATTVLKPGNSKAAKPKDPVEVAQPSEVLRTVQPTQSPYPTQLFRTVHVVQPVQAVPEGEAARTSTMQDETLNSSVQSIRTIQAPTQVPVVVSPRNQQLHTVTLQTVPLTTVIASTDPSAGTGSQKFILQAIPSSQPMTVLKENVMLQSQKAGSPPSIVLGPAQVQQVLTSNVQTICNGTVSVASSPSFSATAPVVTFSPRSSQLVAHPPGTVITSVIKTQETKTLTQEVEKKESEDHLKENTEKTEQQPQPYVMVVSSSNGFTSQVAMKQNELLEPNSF
How it was run: as §1

EHF = target: T5, EHF (Homo sapiens, UniProt Q9NZC4 1-300)
T5 sequence: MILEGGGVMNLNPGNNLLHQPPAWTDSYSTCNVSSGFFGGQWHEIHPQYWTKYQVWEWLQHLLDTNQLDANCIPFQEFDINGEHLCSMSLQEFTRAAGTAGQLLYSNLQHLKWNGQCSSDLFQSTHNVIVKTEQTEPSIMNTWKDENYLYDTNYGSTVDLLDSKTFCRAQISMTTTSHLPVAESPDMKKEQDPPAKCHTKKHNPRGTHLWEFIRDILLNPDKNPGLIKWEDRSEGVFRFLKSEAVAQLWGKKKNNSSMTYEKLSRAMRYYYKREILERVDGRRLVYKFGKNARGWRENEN
How it was run: as §1

SPI1 = SPI1 (Homo sapiens, UniProt P17947 1-270)
How it was run: as §1

SPIB = SPIB (Homo sapiens, UniProt Q01892 1-262)
Chain of SPIB (Q01892 whole entry): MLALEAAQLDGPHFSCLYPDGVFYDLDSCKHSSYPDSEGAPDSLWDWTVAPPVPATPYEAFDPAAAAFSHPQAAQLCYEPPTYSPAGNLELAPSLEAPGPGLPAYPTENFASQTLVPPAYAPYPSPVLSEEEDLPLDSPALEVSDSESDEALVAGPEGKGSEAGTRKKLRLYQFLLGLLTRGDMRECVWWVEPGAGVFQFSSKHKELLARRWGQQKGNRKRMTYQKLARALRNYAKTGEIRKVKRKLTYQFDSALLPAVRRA
How it was run: as §1

ELK3 = target: T6, ELK3 (Homo sapiens, UniProt P41970 1-407)
T6 sequence: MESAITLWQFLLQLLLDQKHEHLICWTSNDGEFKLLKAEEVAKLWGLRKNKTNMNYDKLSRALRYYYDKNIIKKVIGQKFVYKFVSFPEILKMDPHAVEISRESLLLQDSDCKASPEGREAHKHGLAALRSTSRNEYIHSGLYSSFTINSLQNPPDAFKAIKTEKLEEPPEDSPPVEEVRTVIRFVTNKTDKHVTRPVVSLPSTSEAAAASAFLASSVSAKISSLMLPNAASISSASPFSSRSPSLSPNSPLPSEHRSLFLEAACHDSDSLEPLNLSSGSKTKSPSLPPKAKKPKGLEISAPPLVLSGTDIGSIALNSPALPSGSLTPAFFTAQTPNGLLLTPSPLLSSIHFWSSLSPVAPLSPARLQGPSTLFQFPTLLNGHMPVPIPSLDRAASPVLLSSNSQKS
How it was run: as §1

Sequence	binding signal (FLI1)	binding signal (ELK1)	binding signal (GABPA)	binding signal (ERG)	binding signal (ELF1)	binding signal (EHF)	binding signal (SPI1)	binding signal (SPIB)	binding signal (ELK3)
AATACT	1.16 fold enrichment (6-mer frequency, TF over GST control)	1.19 fold enrichment (6-mer frequency, TF over GST control)	1.23 fold enrichment (6-mer frequency, TF over GST control)	1.22 fold enrichment (6-mer frequency, TF over GST control)	1.29 fold enrichment (6-mer frequency, TF over GST control)	1.24 fold enrichment (6-mer frequency, TF over GST control)	1.21 fold enrichment (6-mer frequency, TF over GST control)	1.14 fold enrichment (6-mer frequency, TF over GST control)	1.23 fold enrichment (6-mer frequency, TF over GST control)
TCGCTC	1.25 fold enrichment (6-mer frequency, TF over GST control)	1.27 fold enrichment (6-mer frequency, TF over GST control)	1.35 fold enrichment (6-mer frequency, TF over GST control)	1.26 fold enrichment (6-mer frequency, TF over GST control)	1.29 fold enrichment (6-mer frequency, TF over GST control)	1.19 fold enrichment (6-mer frequency, TF over GST control)	1.29 fold enrichment (6-mer frequency, TF over GST control)	1.27 fold enrichment (6-mer frequency, TF over GST control)	1.37 fold enrichment (6-mer frequency, TF over GST control)
TCTGCC	1.49 fold enrichment (6-mer frequency, TF over GST control)	1.36 fold enrichment (6-mer frequency, TF over GST control)	1.51 fold enrichment (6-mer frequency, TF over GST control)	1.49 fold enrichment (6-mer frequency, TF over GST control)	1.54 fold enrichment (6-mer frequency, TF over GST control)	1.37 fold enrichment (6-mer frequency, TF over GST control)	1.37 fold enrichment (6-mer frequency, TF over GST control)	1.32 fold enrichment (6-mer frequency, TF over GST control)	1.18 fold enrichment (6-mer frequency, TF over GST control)
GCTTCA	1.35 fold enrichment (6-mer frequency, TF over GST control)	1.39 fold enrichment (6-mer frequency, TF over GST control)	1.28 fold enrichment (6-mer frequency, TF over GST control)	1.34 fold enrichment (6-mer frequency, TF over GST control)	1.33 fold enrichment (6-mer frequency, TF over GST control)	1.4 fold enrichment (6-mer frequency, TF over GST control)	1.24 fold enrichment (6-mer frequency, TF over GST control)	1.31 fold enrichment (6-mer frequency, TF over GST control)	1.27 fold enrichment (6-mer frequency, TF over GST control)
CCTTAA	1.38 fold enrichment (6-mer frequency, TF over GST control)	1.24 fold enrichment (6-mer frequency, TF over GST control)	1.27 fold enrichment (6-mer frequency, TF over GST control)	1.31 fold enrichment (6-mer frequency, TF over GST control)	1.35 fold enrichment (6-mer frequency, TF over GST control)	1.34 fold enrichment (6-mer frequency, TF over GST control)	1.4 fold enrichment (6-mer frequency, TF over GST control)	1.45 fold enrichment (6-mer frequency, TF over GST control)	1.2 fold enrichment (6-mer frequency, TF over GST control)
AACTGC	1.34 fold enrichment (6-mer frequency, TF over GST control)	1.47 fold enrichment (6-mer frequency, TF over GST control)	1.32 fold enrichment (6-mer frequency, TF over GST control)	1.32 fold enrichment (6-mer frequency, TF over GST control)	1.42 fold enrichment (6-mer frequency, TF over GST control)	1.33 fold enrichment (6-mer frequency, TF over GST control)	1.45 fold enrichment (6-mer frequency, TF over GST control)	1.41 fold enrichment (6-mer frequency, TF over GST control)	1.25 fold enrichment (6-mer frequency, TF over GST control)
TACTAT	1.5 fold enrichment (6-mer frequency, TF over GST control)	1.24 fold enrichment (6-mer frequency, TF over GST control)	1.44 fold enrichment (6-mer frequency, TF over GST control)	1.33 fold enrichment (6-mer frequency, TF over GST control)	1.31 fold enrichment (6-mer frequency, TF over GST control)	1.39 fold enrichment (6-mer frequency, TF over GST control)	1.3 fold enrichment (6-mer frequency, TF over GST control)	1.42 fold enrichment (6-mer frequency, TF over GST control)	1.24 fold enrichment (6-mer frequency, TF over GST control)
TGTTTT	1.36 fold enrichment (6-mer frequency, TF over GST control)	1.32 fold enrichment (6-mer frequency, TF over GST control)	1.35 fold enrichment (6-mer frequency, TF over GST control)	1.26 fold enrichment (6-mer frequency, TF over GST control)	1.34 fold enrichment (6-mer frequency, TF over GST control)	1.35 fold enrichment (6-mer frequency, TF over GST control)	1.43 fold enrichment (6-mer frequency, TF over GST control)	1.3 fold enrichment (6-mer frequency, TF over GST control)	1.43 fold enrichment (6-mer frequency, TF over GST control)
TTTGCC	1.42 fold enrichment (6-mer frequency, TF over GST control)	1.26 fold enrichment (6-mer frequency, TF over GST control)	1.2 fold enrichment (6-mer frequency, TF over GST control)	1.26 fold enrichment (6-mer frequency, TF over GST control)	1.23 fold enrichment (6-mer frequency, TF over GST control)	1.22 fold enrichment (6-mer frequency, TF over GST control)	1.23 fold enrichment (6-mer frequency, TF over GST control)	1.31 fold enrichment (6-mer frequency, TF over GST control)	1.21 fold enrichment (6-mer frequency, TF over GST control)
CTCAAG	1.29 fold enrichment (6-mer frequency, TF over GST control)	1.17 fold enrichment (6-mer frequency, TF over GST control)	1.14 fold enrichment (6-mer frequency, TF over GST control)	1.18 fold enrichment (6-mer frequency, TF over GST control)	1.18 fold enrichment (6-mer frequency, TF over GST control)	1.21 fold enrichment (6-mer frequency, TF over GST control)	1.22 fold enrichment (6-mer frequency, TF over GST control)	1.2 fold enrichment (6-mer frequency, TF over GST control)	1.32 fold enrichment (6-mer frequency, TF over GST control)
TCGCCC	1.34 fold enrichment (6-mer frequency, TF over GST control)	1.4 fold enrichment (6-mer frequency, TF over GST control)	1.3 fold enrichment (6-mer frequency, TF over GST control)	1.27 fold enrichment (6-mer frequency, TF over GST control)	1.31 fold enrichment (6-mer frequency, TF over GST control)	1.27 fold enrichment (6-mer frequency, TF over GST control)	1.29 fold enrichment (6-mer frequency, TF over GST control)	1.25 fold enrichment (6-mer frequency, TF over GST control)	1.27 fold enrichment (6-mer frequency, TF over GST control)
CTTATG	1.52 fold enrichment (6-mer frequency, TF over GST control)	1.56 fold enrichment (6-mer frequency, TF over GST control)	1.4 fold enrichment (6-mer frequency, TF over GST control)	1.45 fold enrichment (6-mer frequency, TF over GST control)	1.38 fold enrichment (6-mer frequency, TF over GST control)	1.39 fold enrichment (6-mer frequency, TF over GST control)	1.45 fold enrichment (6-mer frequency, TF over GST control)	1.59 fold enrichment (6-mer frequency, TF over GST control)	1.46 fold enrichment (6-mer frequency, TF over GST control)
CCACTT	1.86 fold enrichment (6-mer frequency, TF over GST control)	1.86 fold enrichment (6-mer frequency, TF over GST control)	1.81 fold enrichment (6-mer frequency, TF over GST control)	2.02 fold enrichment (6-mer frequency, TF over GST control)	1.85 fold enrichment (6-mer frequency, TF over GST control)	1.93 fold enrichment (6-mer frequency, TF over GST control)	2.41 fold enrichment (6-mer frequency, TF over GST control)	1.74 fold enrichment (6-mer frequency, TF over GST control)	1.83 fold enrichment (6-mer frequency, TF over GST control)
TTATCG	1.17 fold enrichment (6-mer frequency, TF over GST control)	1.28 fold enrichment (6-mer frequency, TF over GST control)	1.3 fold enrichment (6-mer frequency, TF over GST control)	1.3 fold enrichment (6-mer frequency, TF over GST control)	1.25 fold enrichment (6-mer frequency, TF over GST control)	1.25 fold enrichment (6-mer frequency, TF over GST control)	1.15 fold enrichment (6-mer frequency, TF over GST control)	1.13 fold enrichment (6-mer frequency, TF over GST control)	1.17 fold enrichment (6-mer frequency, TF over GST control)
